The values below come from ChEMBL document CHEMBL4513216, “Probing the Open Global Health Chemical Diversity Library for Multistage-Active Starting Points for Next-Generation Antimalarials” (ACS Infect Dis, 2020).

Molecules are shown by their SMILES. Out of some 69,000 compounds screened, about 8,600 (12%) showed an effect of 50% or more. The list comes from a sample in which strong results are over-represented; it also holds similar structures and randomly drawn compounds.

The test system of this test is Plasmodium berghei. Briefly: Screen against P. berghei liver stage (PbLuc), transformed with Luciferase, at 10uM. Type of test: functional, HepG2. The conditions noted are these: tested at 10 uM.
Consider `Cc1nc(NCCN2CCCC2=O)cc(C2CN(C)CCO2)n1` (configuration not stated), for which the INHIBITION is on record as -17.9%.

For the compound `Cc1cc(C(=O)N2CCN(c3nc4ccccc4s3)CC2)no1`, the INHIBITION was 36.8%.

As to `Cn1cc(C(=O)NC[C@H]2OC[C@@H]3CCN(C4CCOCC4)C[C@@H]32)cn1`, the INHIBITION is on record as 45.8%.

Turning to `Cn1cc(CN2CC[C@H]3O[C@H](C(=O)Nc4cnccn4)CC[C@H]32)cn1`, the INHIBITION stood at 30.3%.

Consider `CCOCCC(=O)Nc1ccnn1-c1ccc(Cl)cc1`, for which the INHIBITION is given as 12.9%.

For `CS(=O)(=O)N1CCO[C@@H]2CCN(C(=O)c3cccs3)CC[C@H]21`, the INHIBITION turned out to be 31.9%.

Regarding `COC(=O)CCNC(=O)c1cnc(Cc2ccc(F)cc2)s1`, the INHIBITION was found to be 18.3%.

For `CCc1nccn1C1CCCN(C(=O)c2cnn3cccnc23)C1` (configuration not stated), the INHIBITION was determined as 55.4%.

On to `CS(=O)(=O)CCC(=O)N(CCc1cccc(F)c1)C1CC1`, for which the INHIBITION was determined as 40.7%.

For `O=C(N1CCOCC1)N1CCCC(c2ncncc2-c2ccncc2)C1` (configuration not stated), the INHIBITION came to 5.11%.

As for `Cc1nnc(NC(=O)CN2CCc3c(nc(C(C)C)n3C)C2)s1`, the INHIBITION was found to be 17.3%.

In the case of `Cc1cccc(C(=O)N2Cc3ccccc3C3(CCN(C)CC3)C2)n1`, the INHIBITION is recorded as 36.9%.

As for `CCOc1ccc2ccccc2c1CNCC1CCS(=O)(=O)C1` (configuration not stated), the INHIBITION was determined as 57.3%.

As for `Cn1ccnc1C1(O)CCN(C(=O)CCc2ccccc2)CC1`, the INHIBITION came to 27.465%.

As for `CCN(C(=O)c1cccc2c1OCO2)c1ccccc1`, the INHIBITION is 55.9%.

As to `Cc1ccncc1NC(=O)C1CSc2ncc(C)c(=O)n2C1` (configuration not stated), the INHIBITION was 43.8%.

In the case of `CCN(Cc1cnn(C)c1)C(=O)c1ccc(C)c(N2CCNC2=O)c1`, the INHIBITION worked out at 28.2%.

Turning to `Cc1ncsc1C(=O)NC1CCN(CCC(=O)Nc2ccccc2)CC1`, the INHIBITION is -5.07%.

As for `COC1CCCOC12CCN(C(=O)c1ccc3[nH]nnc3c1)CC2` (configuration not stated), the INHIBITION turned out to be -29.9%.

For `COc1ccc(OC2CCN(C(=O)c3ccc(C)[nH]c3=O)CC2)cc1`, the INHIBITION is given as 29.85%.

Turning to `COc1ccc(CNc2cc(-c3nc(C)no3)ccn2)c(OC)c1`, the INHIBITION turned out to be 6.61%.

On to `O=C(NC1CC2(CCN(CCO)CC2)c2ccccc21)c1ccsc1` (configuration not stated), for which the INHIBITION is given as 27.5%.

With `CC(=O)c1cccc(NC(=O)CCn2nc(-c3cccs3)oc2=O)c1`, the INHIBITION is recorded as 29.2%.

For the compound `COc1cccc(CNc2cc(C)nc(-c3ccncc3)n2)c1OC`, the INHIBITION was 85.2%.

Turning to `c1cnc(N2CCOCC3(CCCN(CC4CCOCC4)C3)C2)nc1` (configuration not stated), the INHIBITION is given as -4.88%.

With `CCc1noc(C2CCCCN2C(=O)c2ccc3c(c2)OCO3)n1` (configuration not stated), the INHIBITION is listed as 7.66%.

`O=C(COc1ccc(Cl)cc1)N1CCN(c2cnccn2)CC1`: the INHIBITION is recorded as -126%.
